# Article PMC9911399, “Two distinct binding modes provide the RNA-binding protein RbFox with extraordinary sequence specificity”
# Where a chain is given by its changes, count along the chain named. Whole data set: some 16,000 sequences, median “ka relative to ugcaugu” near 0.0091, cut for the highest 2% near 0.032. The list comes from a sample in which the highest values are over-represented; it also holds similar and randomly drawn sequences.
# T1: RBFOX1 RRM (Homo sapiens, UniProt Q9NWB1 109-208)
# T1 sequence: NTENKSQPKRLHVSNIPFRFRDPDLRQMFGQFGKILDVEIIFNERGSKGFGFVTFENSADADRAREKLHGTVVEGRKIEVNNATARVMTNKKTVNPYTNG
# B1: UGCGGUG (DNA:RNA)
# RNA: GGGAGACCGGAAUUCAGAUUGUCCUGCGGUGUUAAAUCCCGUCGUAGCCACCA
# DNA 1: CAATCTGAATTCCGGTCTCCC
# DNA 2: TGGTGGCTACGACGGGATT
# B2: CAUGUGG (DNA:RNA)
# RNA: B1 RNA with U25C, G26A, C27U, G29U, U30G
# DNA 1: CAATCTGAATTCCGGTCTCCC
# DNA 2: TGGTGGCTACGACGGGATT
# B3: GCUACAC (DNA:RNA)
# RNA: GGGAGACCGGAAUUCAGAUUGUCCGCUACACUUAAAUCCCGUCGUAGCCACCA
# DNA 1: CAATCTGAATTCCGGTCTCCC
# DNA 2: TGGTGGCTACGACGGGATT
# B4: CAAUAAC (DNA:RNA)
# RNA: B3 RNA with G25C, C26A, U27A, A28U, C29A
# DNA 1: CAATCTGAATTCCGGTCTCCC
# DNA 2: TGGTGGCTACGACGGGATT
# B5: CGAGGGG (DNA:RNA)
# RNA: B1 RNA with U25C, C27A, U30G
# DNA 1: CAATCTGAATTCCGGTCTCCC
# DNA 2: TGGTGGCTACGACGGGATT
# B6: AAUAUAG (DNA:RNA)
# RNA: B3 RNA with G25A, C26A, C29U, C31G
# DNA 1: CAATCTGAATTCCGGTCTCCC
# DNA 2: TGGTGGCTACGACGGGATT
# B7: GCUGCUA (DNA:RNA)
# RNA: B3 RNA with A28G, A30U, C31A
# DNA 1: CAATCTGAATTCCGGTCTCCC
# DNA 2: TGGTGGCTACGACGGGATT
# B8: UGCUGGA (DNA:RNA)
# RNA: B1 RNA with G28U, U30G, G31A
# DNA 1: CAATCTGAATTCCGGTCTCCC
# DNA 2: TGGTGGCTACGACGGGATT
# B9: UGGAUGC (DNA:RNA)
# RNA: B3 RNA with G25U, C26G, U27G, C29U, A30G
# DNA 1: CAATCTGAATTCCGGTCTCCC
# DNA 2: TGGTGGCTACGACGGGATT
# B10: UGGAUUG (DNA:RNA)
# RNA: B1 RNA with C27G, G28A, G29U
# DNA 1: CAATCTGAATTCCGGTCTCCC
# DNA 2: TGGTGGCTACGACGGGATT
# B11: UCCUGGA (DNA:RNA)
# RNA: B1 RNA with G26C, G28U, U30G, G31A
# DNA 1: CAATCTGAATTCCGGTCTCCC
# DNA 2: TGGTGGCTACGACGGGATT
# B12: UGGAUGA (DNA:RNA)
# RNA: B1 RNA with C27G, G28A, G29U, U30G, G31A
# DNA 1: CAATCTGAATTCCGGTCTCCC
# DNA 2: TGGTGGCTACGACGGGATT
# B13: UGGAAUC (DNA:RNA)
# RNA: B1 RNA with C27G, G28A, G29A, G31C
# DNA 1: CAATCTGAATTCCGGTCTCCC
# DNA 2: TGGTGGCTACGACGGGATT
# B14: UGAGUCU (DNA:RNA)
# RNA: B1 RNA with C27A, G29U, U30C, G31U
# DNA 1: CAATCTGAATTCCGGTCTCCC
# DNA 2: TGGTGGCTACGACGGGATT
# B15: UGGAUUC (DNA:RNA)
# RNA: B1 RNA with C27G, G28A, G29U, G31C
# DNA 1: CAATCTGAATTCCGGTCTCCC
# DNA 2: TGGTGGCTACGACGGGATT
# B16: UGGAGUC (DNA:RNA)
# RNA: B1 RNA with C27G, G28A, G31C
# DNA 1: CAATCTGAATTCCGGTCTCCC
# DNA 2: TGGTGGCTACGACGGGATT
# B17: UGAUGGA (DNA:RNA)
# RNA: B1 RNA with C27A, G28U, U30G, G31A
# DNA 1: CAATCTGAATTCCGGTCTCCC
# DNA 2: TGGTGGCTACGACGGGATT
# B18: UGGAGGC (DNA:RNA)
# RNA: B1 RNA with C27G, G28A, U30G, G31C
# DNA 1: CAATCTGAATTCCGGTCTCCC
# DNA 2: TGGTGGCTACGACGGGATT
# B19: UGGAUGG (DNA:RNA)
# RNA: B1 RNA with C27G, G28A, G29U, U30G
# DNA 1: CAATCTGAATTCCGGTCTCCC
# DNA 2: TGGTGGCTACGACGGGATT
# Molecular target: T1, RBFOX1 RRM
# Assay: EMSA; HiTS-Eq, 1 nM pool, 10 min; buffer printed only for the single-RNA assays: 10 mM Tris pH 7.5, 150 mM NaCl, 3.4 mM EDTA, 0.001% NP-40, 30 C
# Conditions: tags: His6 N-terminal (pET28a); label: 5' 32P
# Summary of the method: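 These values rest on relative association constants, computed from read-count changes of each RNA species versus the control reaction and normalised to the cognate motif. Reads came from free RNA recovered by 8% native PAGE after purified RbFox RRM (wild type or mutant) at increasing concentrations was equilibrated for 10 min in 50 µL with 1 nM of a 5′-radiolabelled pool with 7 randomized nucleotides and DNA-annealed flanks.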
row,Binder,binding signal
1,B1,0.0288 KA relative to UGCAUGU
2,B2,0.00494 KA relative to UGCAUGU
3,B3,0.00819 KA relative to UGCAUGU
4,B4,0.00247 KA relative to UGCAUGU
5,B5,0.00639 KA relative to UGCAUGU
6,B6,0.00237 KA relative to UGCAUGU
7,B7,0.0167 KA relative to UGCAUGU
8,B8,0.0106 KA relative to UGCAUGU
9,B9,0.0582 KA relative to UGCAUGU
10,B10,0.0448 KA relative to UGCAUGU
11,B11,0.00715 KA relative to UGCAUGU
12,B12,0.0437 KA relative to UGCAUGU
13,B13,0.0233 KA relative to UGCAUGU
14,B14,0.0175 KA relative to UGCAUGU
15,B15,0.0192 KA relative to UGCAUGU
16,B16,0.0349 KA relative to UGCAUGU
17,B17,0.00526 KA relative to UGCAUGU
18,B18,0.0186 KA relative to UGCAUGU
19,B19,0.0304 KA relative to UGCAUGU
